PubChem BioAssay AID1159580 (chemical genetic matrix, 2015)
Where “and” joins values, the source holds several entries; their conditions need not be identical. Equal values may be shown once. In all, about 5,500 compounds went through this assay and about 2,000 (36%) were called active. About 18% were inconclusive and are not listed. Rule as the data show it: active = normalized growth mostly below about 0.91 (no sharp cut-off); inconclusive = no clear call, values can overlap the other calls; inactive = mostly above about 0.92. The list shows a part of the results.

Assay: chemical genetic growth profiling, strain panel (AID 1159580);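 also: tested at 20 µM; growth read once vehicle control cultures reached saturation at 30 °C; 1 = growth at the plate median or of vehicle wells; lower values mean less growth of the strain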
Conditions: S. cerevisiae deletion strains, growth OD

Measured: normalized growth

CC(=O)[O][Hg][c]1ccccc1
active: locus YAL013W, strain DEP1, hits give low values 0.0588 | locus YAL021C, strain ccr4, hits give low values 0.0671 | locus YAL026C, strain drs2, hits give low values 0.0633 | locus YAL030W, strain snc1, hits give low values 0.0569 | locus YBL061C, strain skt5, hits give low values 0.0592 | locus YBR009C, strain hhf1, hits give low values 0.066 | locus YBR021W, strain FUR4, hits give low values 0.089 | locus YBR023C, strain chs3, hits give low values 0.0614 | locus YBR171W, strain sec66, hits give low values 0.0817 | locus YBR229C, strain ROT2, hits give low values 0.0467 | locus YBR231C, strain swc5, hits give low values 0.0619 | locus YBR279W, strain paf1, hits give low values 0.0597 | locus YCL011C, strain gbp2, hits give low values 0.0585 | locus YCL016C, strain dcc1, hits give low values 0.0648 | locus YCL029C, strain bik1, hits give low values 0.0611 | locus YCL061C, strain MRC1, hits give low values 0.066 | locus YCL069W, strain vba3, hits give low values 0.062 | locus YCR088W, strain abp1, hits give low values 0.0606 | locus YDL005C, strain med2, hits give low values 0.0736 | locus YDL035C, strain GPR1, hits give low values 0.0539 | locus YDL040C, strain nat1, hits give low values 0.0587 | locus YDL074C, strain BRE1, hits give low values 0.0962 | locus YDL101C, strain DUN1, hits give low values 0.0592 | locus YDL134C, strain PPH21, hits give low values 0.0501 | locus YDL185W, strain tfp1, hits give low values 0.0588 | locus YDL192W, strain arf1, hits give low values 0.0622 | locus YDR001C, strain nth1, hits give low values 0.0585 | locus YDR069C, strain doa4, hits give low values 0.063 | locus YDR101C, strain arx1, hits give low values 0.0626 | locus YDR137W, strain rgp1, hits give low values 0.0849 | locus YDR150W, strain NUM1, hits give low values 0.0584 | locus YDR159W, strain sac3, hits give low values 0.0919 | locus YDR162C, strain NBP2, hits give low values 0.0545 | locus YDR195W, strain ref2 0.124 | locus YDR297W, strain sur2, hits give low values 0.0565 | locus YDR318W, strain mcm21, hits give low values 0.0644 | locus YDR334W, strain swr1, hits give low values 0.0648 | locus YDR335W, strain msn5, hits give low values 0.0613 | locus YDR388W, hits give low values 0.0584 | locus YDR392W, strain spt3, hits give low values 0.1 | locus YDR502C, strain sam2, hits give low values 0.0611 | locus YEL003W, strain gim4, hits give low values 0.0567 | locus YEL037C, strain rad23, hits give low values 0.0594 | locus YEL061C, strain CIN8 (second series), hits give low values 0.0646 | locus YEL061C, strain CIN8, hits give low values 0.0509 | locus YER015W, strain faa2, hits give low values 0.0603 | locus YER016W, strain bim1, hits give low values 0.0596 | locus YER110C, hits give low values 0.079 | locus YER111C, strain swi4, hits give low values 0.0727 | locus YER155C, strain BEM2 (second series), hits give low values 0.0919 | locus YER155C, strain BEM2, hits give low values 0.066 | locus YER167W, strain BCK2, hits give low values 0.0545 | locus YFR010W, strain ubp6, hits give low values 0.0677 | locus YGL078C, strain dbp3, hits give low values 0.0571 | locus YGL086W, strain mad1, hits give low values 0.0571 | locus YGL167C, strain pmr1, hits give low values 0.073 | locus YGL173C, strain kem1, hits give low values 0.0683 | locus YGL227W, strain vid30, hits give low values 0.0651 | locus YGL240W, strain doc1, hits give low values 0.077 | locus YGL248W, strain PDE1, hits give low values 0.0503 | locus YGL253W, strain hxk2, hits give low values 0.055 | locus YGR078C, strain PAC10, hits give low values 0.0552 | locus YGR135W, strain pre9, hits give low values 0.0651 | locus YGR229C, strain SMI1, hits give low values 0.0631 | locus YGR252W, strain gcn5, hits give low values 0.166 | locus YHR013C, strain ard1, hits give low values 0.105 | locus YHR027C, strain rpn1, hits give low values 0.0615 | locus YHR030C, strain SLT2, hits give low values 0.0511 and 0.112 | locus YHR079C, strain IRE1 (second series), hits give low values 0.0572 | locus YHR079C, strain IRE1, hits give low values 0.12 | locus YHR094C, strain hxt1, hits give low values 0.0582 | locus YHR129C, strain ARP1, hits give low values 0.0567 | locus YHR142W, strain chs7, hits give low values 0.0763 | locus YHR200W, strain rpn10, hits give low values 0.0605 | locus YIL066C, strain RNR3, hits give low values 0.059 | locus YIL073C, strain SPO22, hits give low values 0.112 | locus YIL125W, strain kgd1, hits give low values 0.0567 | locus YIR030C, strain dcg1, hits give low values 0.0603 | locus YJL092W, strain hpr5, hits give low values 0.0589 | locus YJL095W, strain BCK1 (second series), hits give low values 0.0569 | locus YJL095W, strain BCK1, hits give low values 0.0577 and 0.107 | locus YJL115W, strain asf1, hits give low values 0.0743 | locus YJL129C, strain trk1, hits give low values 0.0912 | locus YJL134W, strain LCB3, hits give low values 0.0514 | locus YJL154C, strain vps35, hits give low values 0.0614 | locus YJL164C, strain tpk1, hits give low values 0.0658 | locus YJL166W, strain qcr8, hits give low values 0.0602 | locus YJL168C, strain set2, hits give low values 0.0596 | locus YJL187C, strain SWE1 (second series), hits give low values 0.0495 | locus YJL187C, strain SWE1, hits give low values 0.0566 | locus YJR043C, strain POL32, hits give low values 0.069
